Data reported in PubChem BioAssay (NCI).
About 79,000 compounds went through this panel and 15% of them were active in at least one assay; those are over-represented in the sample as a whole. Calls of active or inactive are those of the source. Cut-off read from the data, not from the text of the source: active = growth inhibition above about 70%; inactive = the rest.

Columns and labels:
[1] = NCI Yeast Anticancer Drug Screen. Data for the rad52 strain (AID 147);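 note: 0% = growth of vehicle-treated control cultures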; conditions: S. cerevisiae rad52 mutant growth inhibition, active compounds read high
Procedure, shortened: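 Inhibition of yeast growth, referenced to vehicle controls, was the measured output for a strain with defective DNA damage repair.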

[2] = NCI Yeast Anticancer Drug Screen. Data for the wt1 strain (AID 149);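 note: 0% = growth of vehicle-treated wt1 cultures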; conditions: S. cerevisiae wt1 strain (SPY 50644) growth inhibition, active compounds read high
Procedure, shortened: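 Measured: growth of wt1 yeast under compound versus vehicle treatment, reported as inhibition.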

[3] = NCI Yeast Anticancer Drug Screen. Data for the rad50EPP+ strain (AID 151);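 note: 0% = growth of vehicle-treated control cultures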; conditions: S. cerevisiae rad50 mutant strain, active compounds read high
Procedure, shortened: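 Genetically defined yeast (rad50EPP+, DNA damage repair alteration) is grown with compound, and inhibition of growth is expressed relative to vehicle-treated controls.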

[4] = NCI Yeast Anticancer Drug Screen. Data for the mgt1 strain (AID 153); conditions: S. cerevisiae mgt1 mutant growth inhibition, active compounds read high
Procedure, shortened: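 In the mgt1 strain, test compounds were added and growth inhibition was determined relative to vehicle-treated controls.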

[5] = NCI Yeast Anticancer Drug Screen. Data for the rad50 strain (AID 155);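 note: 0% = growth of vehicle-only cultures of the same strain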; conditions: S. cerevisiae rad50 strain growth inhibition, active compounds read high
Procedure, shortened: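 Growth of the mutant yeast was measured after compound exposure and referenced to vehicle-treated cultures.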

[6] = NCI Yeast Anticancer Drug Screen. Data for the mec2-1 strain (AID 157); conditions: S. cerevisiae mec2-1 strain, active compounds read high
Procedure, shortened: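 Each compound was tested on mec2-1 yeast, a strain altered in DNA damage repair or cell cycle control. Growth inhibition is reported relative to vehicle.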

[7] = NCI Yeast Anticancer Drug Screen. Data for the rad14 strain (AID 159);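 note: 0% = growth of vehicle-treated control cultures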; conditions: S. cerevisiae rad14 strain growth inhibition, active compounds read high
Procedure, shortened: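 Here, inhibition of yeast growth was measured after compound exposure, using a strain with a genetic defect in DNA damage repair and vehicle-treated cultures as the reference.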

[8] = NCI Yeast Anticancer Drug Screen. Data for the sgs1 mgt1 strain (AID 161);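 note: 0% = growth of cultures given vehicle only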; conditions: S. cerevisiae sgs1 mgt1 strain, active compounds read high
Procedure, shortened: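 Read-out: growth inhibition vs vehicle controls. Cells: mutant yeast strain deficient in DNA damage repair.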

[9] = NCI Yeast Anticancer Drug Screen. Data for the CLN2oe strain (AID 163);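 note: 0% = growth of vehicle-only control cultures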; conditions: S. cerevisiae CLN2oe strain, active compounds read high
Procedure, shortened: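 First, the altered yeast strain was treated with each compound; second, its growth was measured; finally, inhibition was derived by comparison with vehicle controls.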

[10] = NCI Yeast Anticancer Drug Screen. Data for the cln2 rad14 strain (AID 165);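 note: 0% = growth equal to vehicle treated cultures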; conditions: S. cerevisiae cln2 rad14 strain, active compounds read high
Procedure, shortened: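 Test compounds were added to cln2 rad14 yeast cultures; inhibition of growth was then determined by comparison with vehicle treatment.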

[11] = NCI Yeast Anticancer Drug Screen. Data for the bub3 strain (AID 167); conditions: S. cerevisiae bub3 mutant strain, active compounds read high
Procedure, shortened: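 Whole-cell yeast assay. The mutant strain was incubated with compounds, and growth inhibition was determined by comparison with vehicle-treated cells.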

[12] = NCI Yeast Anticancer Drug Screen. Data for the wt2 strain (AID 169);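 note: 0% = growth of vehicle-treated yeast cultures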; conditions: S. cerevisiae wt2 strain growth inhibition, active compounds read high
Procedure, shortened: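 The panel's yeast strains carry defined changes in DNA repair or cell cycle genes. Each strain is grown with compound, and growth loss is scored relative to vehicle.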

[13] = NCI Yeast Anticancer Drug Screen. Data for the mlh1 strain (AID 171);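 note: 0% = growth of vehicle-treated control cultures of the same strain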; conditions: S. cerevisiae mlh1 strain growth inhibition, active compounds read high
Procedure, shortened: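 Inhibition values reflect reduced yeast growth in the presence of compound, referenced to vehicle controls, using a strain chosen for its alteration in DNA repair or cell cycle control.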

[14] = NCI Yeast Anticancer Drug Screen. Data for the sgs1 strain (AID 173);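 note: 0% = growth of vehicle-only control cultures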; conditions: S. cerevisiae sgs1 mutant, active compounds read high
Procedure, shortened: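 Vehicle-treated cultures served as reference for growth inhibition of a yeast strain altered in DNA damage repair or cell cycle control after compound exposure.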

[15] = NCI Yeast Anticancer Drug Screen. Data for the mlh1 rad18 strain (AID 175); conditions: S. cerevisiae mlh1 rad18 strain growth inhibition, active compounds read high
Procedure, shortened: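 Inhibition values reflect reduced growth of mutant yeast versus vehicle-treated controls following compound exposure; the mutations affect DNA damage repair.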

[16] = NCI Yeast Anticancer Drug Screen. Data for the rad18 strain (AID 177); conditions: S. cerevisiae rad18 mutant growth inhibition, active compounds read high
Procedure, shortened: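 Steps: expose repair-mutant yeast to compound; measure growth; express as inhibition relative to vehicle control.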

[17] = at 5.0 µM (retest, dose inferred, filed as 0.5)
[18] = at 50.0 µM (retest, dose inferred, filed as 5.0)

Measured: growth inhibition

C[C@]12CCC3[C@@H](CC[C@@H]4c5nonc5CC[C@]34C)C1CCC2=O (stereo partly specified)
active: [1]; at 33.0 µM 82% | [1]; at 100.0 µM 85% | [4]; at 33.0 µM 84% | [4]; at 100.0 µM 90% | [5]; at 33.0 µM 80% | [5]; at 50.0 µM 87.3% | [5]; at 100.0 µM 87% | [6]; at 100.0 µM 79% | [7]; at 33.0 µM 87% | [7]; at 100.0 µM 90% | [8]; at 50.0 µM 87.6% | [11]; at 50.0 µM 78.2% | [11]; at 100.0 µM 72% | [12]; at 33.0 µM 83% | [12]; at 100.0 µM 83% | [13]; at 33.0 µM 80% | [13]; at 100.0 µM 86% | [14]; at 33.0 µM 92% | [14]; at 100.0 µM 93% | [15]; at 50.0 µM 80.8% | [16]; at 33.0 µM 78% | [16]; at 100.0 µM 83%
inactive: [1]; at 1.2 µM 13% | [1]; at 3.7 µM 22% | [1]; at 11.0 µM 52% | [2]; at 1.2 µM 0% | [2]; at 3.7 µM -1% | [2]; at 11.0 µM 8% | [2]; at 33.0 µM 38% | [2]; at 100.0 µM 65% | [3]; at 1.2 µM 4% | [3]; at 3.7 µM 7% | [3]; at 11.0 µM 16% | [3]; at 33.0 µM 29% | [3]; at 100.0 µM 24% | [4]; at 1.2 µM 20% | [4]; at 3.7 µM 29% | [4]; at 11.0 µM 52% | [5]; at 1.2 µM 14% | [5]; at 3.7 µM 18% | [5]; [17] 27% | [5]; at 11.0 µM 65% | [5]; [18] 67% | [6]; at 1.2 µM 6% | [6]; at 3.7 µM 3% | [6]; [17] 15% | [6]; at 11.0 µM 29% | [6]; at 33.0 µM 54% | [6]; [18] -11% | [6]; at 50.0 µM 47.6% | [7]; at 1.2 µM 40% | [7]; at 3.7 µM 40% | [7]; at 11.0 µM 55% | [8]; [17] 33% | [8]; [18] 69% | [9]; at 1.2 µM 38% | [9]; at 3.7 µM 41% | [9]; at 11.0 µM 48% | [9]; at 33.0 µM 47% | [9]; at 100.0 µM 51% | [10]; [17] 39% | [10]; [18] 54% | [10]; at 50.0 µM 67.7% | [11]; at 1.2 µM 16% | [11]; at 3.7 µM 19% | [11]; [17] -11% | [11]; at 11.0 µM 38% | [11]; at 33.0 µM 61% | [11]; [18] 59% | [12]; at 1.2 µM 3% | [12]; at 3.7 µM 2% | [12]; at 11.0 µM 32% | [13]; at 1.2 µM 8% | [13]; at 3.7 µM 11% | [13]; at 11.0 µM 29% | [14]; at 1.2 µM 19% | [14]; at 3.7 µM 26% | [14]; at 11.0 µM 66% | [15]; [17] 37% | [15]; [18] 63% | [16]; at 1.2 µM 24% | [16]; at 3.7 µM 22% | [16]; at 11.0 µM 50%

Nc1ccc(Cl)cc1C(=O)c1ccccc1
inactive: [1]; at 1.2 µM -15% | [1]; at 3.7 µM -16% | [1]; at 11.0 µM -15% | [1]; at 33.0 µM 46% | [2]; at 1.2 µM -20% | [2]; at 3.7 µM -10% | [2]; at 11.0 µM -10% | [2]; at 33.0 µM 39% | [3]; at 1.2 µM -7% | [3]; at 3.7 µM -2% | [3]; at 11.0 µM 4% | [3]; at 33.0 µM 44% | [4]; at 1.2 µM -28% | [4]; at 3.7 µM -42% | [4]; at 11.0 µM -43% | [4]; at 33.0 µM 3% | [5]; at 1.2 µM -17% | [5]; at 3.7 µM -19% | [5]; [17] 48% | [5]; at 11.0 µM -4% | [5]; at 33.0 µM 57% | [6]; at 1.2 µM -38% | [6]; at 3.7 µM -33% | [6]; [17] 54% | [6]; at 11.0 µM -18% | [6]; at 33.0 µM 0% | [7]; at 1.2 µM -25% | [7]; at 3.7 µM -23% | [7]; at 11.0 µM -15% | [7]; at 33.0 µM 46% | [8]; [17] -19% | [9]; at 1.2 µM 5% | [9]; at 3.7 µM -5% | [9]; at 11.0 µM 5% | [9]; at 33.0 µM 20% | [10]; [17] 57% | [11]; at 1.2 µM -35% | [11]; at 3.7 µM -40% | [11]; [17] -6% | [11]; at 11.0 µM -52% | [11]; at 33.0 µM -23% | [12]; at 1.2 µM -2% | [12]; at 3.7 µM -5% | [12]; at 11.0 µM -6% | [12]; at 33.0 µM 21% | [13]; at 1.2 µM -23% | [13]; at 3.7 µM -33% | [13]; at 11.0 µM -31% | [13]; at 33.0 µM 22% | [14]; at 1.2 µM -7% | [14]; at 3.7 µM 1% | [14]; at 11.0 µM 7% | [14]; at 33.0 µM 63% | [15]; [17] 39% | [16]; at 1.2 µM -12% | [16]; at 3.7 µM -12% | [16]; at 11.0 µM -2% | [16]; at 33.0 µM 69%
active: [1]; at 100.0 µM 97% | [2]; at 100.0 µM 98% | [3]; at 100.0 µM 90% | [4]; at 100.0 µM 97% | [5]; [18] 82% | [5]; at 50.0 µM 91% | [5]; at 100.0 µM 97% | [6]; [18] 86% | [6]; at 50.0 µM 72.2% | [6]; at 100.0 µM 97% | [7]; at 100.0 µM 97% | [8]; [18] 98% | [8]; at 50.0 µM 90.7% | [9]; at 100.0 µM 97% | [10]; [18] 96% | [10]; at 50.0 µM 71.4% | [11]; [18] 96% | [11]; at 50.0 µM 88.1% | [11]; at 100.0 µM 96% | [12]; at 100.0 µM 97% | [13]; at 100.0 µM 97% | [14]; at 100.0 µM 98% | [15]; [18] 81% | [15]; at 50.0 µM 88.4% | [16]; at 100.0 µM 97%
